{"source": "the supplement of paper PMC11732987", "about": "“Enantioselective OTUD7B fragment discovery through chemoproteomics screening and high-throughput optimisation” (Communications Chemistry, 2025)", "test_in_all_cases": "log2 ratio of Biotin-Ahx-Ub-VS probe labelling (fragment/DMSO); higher = less target engagement (more negative = stronger competition), active = hit call of the paper (q ≤ 0.05, log2 ratio ≤ -1)", "details_in_all_cases": "compound concentration: 200 uM; treatment time: 3 h", "key": {"USP19": {"molecular_target": "T1, USP19 (UniProt O94966)", "T1 sequence (whole entry)": "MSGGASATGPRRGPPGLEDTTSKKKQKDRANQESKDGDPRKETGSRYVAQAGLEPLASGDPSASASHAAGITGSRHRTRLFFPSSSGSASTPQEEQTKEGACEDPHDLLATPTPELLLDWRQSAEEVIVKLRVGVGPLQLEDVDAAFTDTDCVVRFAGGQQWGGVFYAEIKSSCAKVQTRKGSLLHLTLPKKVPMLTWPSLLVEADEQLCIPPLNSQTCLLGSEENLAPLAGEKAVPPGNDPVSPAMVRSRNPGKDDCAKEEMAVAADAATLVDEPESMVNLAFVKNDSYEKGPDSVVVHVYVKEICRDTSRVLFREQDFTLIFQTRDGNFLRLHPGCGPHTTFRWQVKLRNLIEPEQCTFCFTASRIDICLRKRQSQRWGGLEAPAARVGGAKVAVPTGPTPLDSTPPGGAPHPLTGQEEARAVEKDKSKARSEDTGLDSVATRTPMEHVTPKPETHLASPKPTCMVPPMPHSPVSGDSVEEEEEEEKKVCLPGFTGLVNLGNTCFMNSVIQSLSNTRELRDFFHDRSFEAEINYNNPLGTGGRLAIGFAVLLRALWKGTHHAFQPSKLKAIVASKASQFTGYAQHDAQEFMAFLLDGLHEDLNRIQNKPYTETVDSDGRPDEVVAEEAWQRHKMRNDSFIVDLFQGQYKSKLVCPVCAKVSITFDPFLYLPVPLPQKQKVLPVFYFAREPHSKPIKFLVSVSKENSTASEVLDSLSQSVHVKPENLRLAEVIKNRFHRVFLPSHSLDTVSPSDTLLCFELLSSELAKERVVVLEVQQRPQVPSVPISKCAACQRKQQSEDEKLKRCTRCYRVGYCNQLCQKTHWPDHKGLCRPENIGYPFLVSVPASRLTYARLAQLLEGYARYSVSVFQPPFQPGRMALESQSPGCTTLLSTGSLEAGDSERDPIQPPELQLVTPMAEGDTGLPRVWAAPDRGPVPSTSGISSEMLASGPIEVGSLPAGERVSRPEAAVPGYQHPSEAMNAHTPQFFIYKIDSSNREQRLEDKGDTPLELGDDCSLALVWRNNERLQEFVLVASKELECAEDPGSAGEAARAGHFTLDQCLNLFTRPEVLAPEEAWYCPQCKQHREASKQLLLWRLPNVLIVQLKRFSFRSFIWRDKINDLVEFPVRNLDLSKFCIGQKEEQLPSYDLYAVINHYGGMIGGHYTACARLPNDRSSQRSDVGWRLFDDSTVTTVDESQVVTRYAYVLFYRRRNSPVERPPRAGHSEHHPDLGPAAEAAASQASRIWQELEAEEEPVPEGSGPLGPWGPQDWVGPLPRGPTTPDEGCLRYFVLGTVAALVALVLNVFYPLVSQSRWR", "procedure,_shortened": "(§1)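 HEK293T lysate (495 µg per sample, in Tris/CHAPS/IGEPAL buffer with protease inhibitors) was exposed in triplicate for 3 h to fragment at 200 µM or to vehicle, then to Biotin-Ahx-Ub-VS at 0.5 µM final for 1 h. Labelled DUBs were enriched on NeutrAvidin, digested with LysC and trypsin, and analysed by diaPASEF LC-MS/MS. Spectronaut label-free quantities were normalised to the global median, and values are average log2 ratios of fragment over vehicle from an unpaired t-test. Only proteins with ≥2 unique peptides were used.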"}, "USP24": {"molecular_target": "USP24 (UniProt Q9UPU5)", "sequence (Q9UPU5 whole entry)": "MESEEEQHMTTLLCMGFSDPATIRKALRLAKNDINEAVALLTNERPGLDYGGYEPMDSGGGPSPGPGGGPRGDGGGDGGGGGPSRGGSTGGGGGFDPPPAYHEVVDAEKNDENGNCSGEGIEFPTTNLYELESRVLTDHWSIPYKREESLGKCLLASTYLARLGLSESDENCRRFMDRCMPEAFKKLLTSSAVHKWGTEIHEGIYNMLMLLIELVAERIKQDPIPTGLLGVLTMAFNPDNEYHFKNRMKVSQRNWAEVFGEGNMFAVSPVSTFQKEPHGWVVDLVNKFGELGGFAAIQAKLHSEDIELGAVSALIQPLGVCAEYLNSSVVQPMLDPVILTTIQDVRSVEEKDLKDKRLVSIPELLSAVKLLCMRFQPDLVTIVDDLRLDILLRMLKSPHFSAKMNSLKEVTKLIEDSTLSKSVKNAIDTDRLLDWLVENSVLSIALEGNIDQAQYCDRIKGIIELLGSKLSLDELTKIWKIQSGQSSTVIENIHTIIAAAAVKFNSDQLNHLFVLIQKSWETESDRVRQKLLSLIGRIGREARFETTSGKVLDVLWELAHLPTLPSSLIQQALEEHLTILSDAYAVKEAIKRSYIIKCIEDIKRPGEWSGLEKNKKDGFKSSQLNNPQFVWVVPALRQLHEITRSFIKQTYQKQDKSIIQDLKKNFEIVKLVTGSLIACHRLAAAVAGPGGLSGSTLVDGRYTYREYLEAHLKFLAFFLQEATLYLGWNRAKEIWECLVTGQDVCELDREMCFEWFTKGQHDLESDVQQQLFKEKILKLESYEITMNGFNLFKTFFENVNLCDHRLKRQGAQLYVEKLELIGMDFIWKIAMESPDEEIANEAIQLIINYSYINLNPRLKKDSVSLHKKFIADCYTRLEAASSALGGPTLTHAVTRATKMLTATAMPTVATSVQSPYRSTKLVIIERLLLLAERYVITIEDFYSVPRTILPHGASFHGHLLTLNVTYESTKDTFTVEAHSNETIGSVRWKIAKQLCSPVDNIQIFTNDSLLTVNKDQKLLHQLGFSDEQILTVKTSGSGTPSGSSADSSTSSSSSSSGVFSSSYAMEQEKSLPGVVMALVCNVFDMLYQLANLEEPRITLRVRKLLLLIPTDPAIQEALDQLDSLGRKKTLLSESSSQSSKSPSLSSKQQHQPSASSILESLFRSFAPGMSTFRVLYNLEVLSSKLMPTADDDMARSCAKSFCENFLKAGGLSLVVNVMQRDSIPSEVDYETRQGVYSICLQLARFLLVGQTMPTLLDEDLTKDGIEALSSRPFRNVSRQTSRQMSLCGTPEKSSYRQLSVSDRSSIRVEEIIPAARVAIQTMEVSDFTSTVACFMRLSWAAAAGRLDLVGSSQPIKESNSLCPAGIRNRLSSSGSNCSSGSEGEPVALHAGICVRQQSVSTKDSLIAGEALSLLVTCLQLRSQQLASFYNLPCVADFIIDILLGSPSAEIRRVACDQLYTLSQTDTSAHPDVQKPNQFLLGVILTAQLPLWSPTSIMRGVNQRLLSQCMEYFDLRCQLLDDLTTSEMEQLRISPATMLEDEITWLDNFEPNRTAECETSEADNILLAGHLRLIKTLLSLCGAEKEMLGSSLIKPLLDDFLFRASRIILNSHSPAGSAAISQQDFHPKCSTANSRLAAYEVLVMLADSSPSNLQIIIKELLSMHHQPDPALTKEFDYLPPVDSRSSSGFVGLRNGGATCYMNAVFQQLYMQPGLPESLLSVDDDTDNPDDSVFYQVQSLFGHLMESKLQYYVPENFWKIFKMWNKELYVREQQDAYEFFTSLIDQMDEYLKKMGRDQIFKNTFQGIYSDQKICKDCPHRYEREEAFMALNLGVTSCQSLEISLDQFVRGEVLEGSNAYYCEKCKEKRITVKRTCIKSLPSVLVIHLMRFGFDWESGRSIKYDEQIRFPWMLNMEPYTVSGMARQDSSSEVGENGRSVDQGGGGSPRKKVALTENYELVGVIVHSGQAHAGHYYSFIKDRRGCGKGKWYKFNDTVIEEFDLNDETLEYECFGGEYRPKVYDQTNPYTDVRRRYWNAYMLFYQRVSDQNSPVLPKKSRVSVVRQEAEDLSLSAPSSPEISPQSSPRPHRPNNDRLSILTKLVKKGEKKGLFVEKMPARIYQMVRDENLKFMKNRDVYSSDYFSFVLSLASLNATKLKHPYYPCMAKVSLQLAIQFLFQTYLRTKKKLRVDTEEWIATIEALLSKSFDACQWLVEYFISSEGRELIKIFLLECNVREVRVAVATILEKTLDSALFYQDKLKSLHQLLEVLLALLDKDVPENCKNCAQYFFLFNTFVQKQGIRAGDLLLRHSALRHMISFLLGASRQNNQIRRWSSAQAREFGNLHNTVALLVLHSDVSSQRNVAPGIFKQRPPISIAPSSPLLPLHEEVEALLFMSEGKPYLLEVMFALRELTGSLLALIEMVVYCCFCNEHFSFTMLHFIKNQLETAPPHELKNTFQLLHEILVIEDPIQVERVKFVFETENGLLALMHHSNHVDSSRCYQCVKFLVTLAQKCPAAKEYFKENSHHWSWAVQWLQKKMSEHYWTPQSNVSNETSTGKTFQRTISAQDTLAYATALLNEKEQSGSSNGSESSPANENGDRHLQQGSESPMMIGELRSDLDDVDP", "procedure,_shortened": "as §1"}, "USP25": {"molecular_target": "T2, USP25 (UniProt Q9UHP3)", "T2 sequence (whole entry)": "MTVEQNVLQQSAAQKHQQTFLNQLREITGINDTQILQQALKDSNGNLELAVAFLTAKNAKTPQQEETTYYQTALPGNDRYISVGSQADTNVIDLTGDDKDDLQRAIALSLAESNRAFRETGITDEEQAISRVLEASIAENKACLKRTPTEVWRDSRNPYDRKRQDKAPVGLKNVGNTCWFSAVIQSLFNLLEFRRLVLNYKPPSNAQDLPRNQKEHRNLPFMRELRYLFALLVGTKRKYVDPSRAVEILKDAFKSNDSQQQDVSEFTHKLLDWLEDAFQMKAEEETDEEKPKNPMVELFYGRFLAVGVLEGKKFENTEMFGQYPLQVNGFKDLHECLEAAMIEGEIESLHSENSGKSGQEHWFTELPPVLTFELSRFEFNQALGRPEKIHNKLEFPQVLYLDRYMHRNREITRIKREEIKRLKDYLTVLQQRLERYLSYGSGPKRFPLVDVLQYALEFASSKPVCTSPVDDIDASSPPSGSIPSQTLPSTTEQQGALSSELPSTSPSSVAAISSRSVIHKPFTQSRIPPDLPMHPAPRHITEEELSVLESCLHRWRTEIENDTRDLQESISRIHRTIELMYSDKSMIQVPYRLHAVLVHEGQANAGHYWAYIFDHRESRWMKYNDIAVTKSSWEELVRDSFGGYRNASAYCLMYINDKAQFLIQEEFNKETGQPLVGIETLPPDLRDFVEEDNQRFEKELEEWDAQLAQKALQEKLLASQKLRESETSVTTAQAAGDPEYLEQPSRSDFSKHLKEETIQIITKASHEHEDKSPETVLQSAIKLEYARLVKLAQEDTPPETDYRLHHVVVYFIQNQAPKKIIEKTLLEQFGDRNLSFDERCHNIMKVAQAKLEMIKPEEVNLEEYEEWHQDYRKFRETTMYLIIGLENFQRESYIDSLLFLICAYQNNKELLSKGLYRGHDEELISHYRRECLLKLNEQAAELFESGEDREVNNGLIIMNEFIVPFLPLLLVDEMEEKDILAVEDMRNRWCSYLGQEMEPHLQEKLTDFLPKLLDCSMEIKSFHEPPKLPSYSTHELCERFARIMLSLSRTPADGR", "procedure,_shortened": "as §1"}, "USP28": {"molecular_target": "T3, USP28 (UniProt Q96RU2)", "T3 sequence (whole entry)": "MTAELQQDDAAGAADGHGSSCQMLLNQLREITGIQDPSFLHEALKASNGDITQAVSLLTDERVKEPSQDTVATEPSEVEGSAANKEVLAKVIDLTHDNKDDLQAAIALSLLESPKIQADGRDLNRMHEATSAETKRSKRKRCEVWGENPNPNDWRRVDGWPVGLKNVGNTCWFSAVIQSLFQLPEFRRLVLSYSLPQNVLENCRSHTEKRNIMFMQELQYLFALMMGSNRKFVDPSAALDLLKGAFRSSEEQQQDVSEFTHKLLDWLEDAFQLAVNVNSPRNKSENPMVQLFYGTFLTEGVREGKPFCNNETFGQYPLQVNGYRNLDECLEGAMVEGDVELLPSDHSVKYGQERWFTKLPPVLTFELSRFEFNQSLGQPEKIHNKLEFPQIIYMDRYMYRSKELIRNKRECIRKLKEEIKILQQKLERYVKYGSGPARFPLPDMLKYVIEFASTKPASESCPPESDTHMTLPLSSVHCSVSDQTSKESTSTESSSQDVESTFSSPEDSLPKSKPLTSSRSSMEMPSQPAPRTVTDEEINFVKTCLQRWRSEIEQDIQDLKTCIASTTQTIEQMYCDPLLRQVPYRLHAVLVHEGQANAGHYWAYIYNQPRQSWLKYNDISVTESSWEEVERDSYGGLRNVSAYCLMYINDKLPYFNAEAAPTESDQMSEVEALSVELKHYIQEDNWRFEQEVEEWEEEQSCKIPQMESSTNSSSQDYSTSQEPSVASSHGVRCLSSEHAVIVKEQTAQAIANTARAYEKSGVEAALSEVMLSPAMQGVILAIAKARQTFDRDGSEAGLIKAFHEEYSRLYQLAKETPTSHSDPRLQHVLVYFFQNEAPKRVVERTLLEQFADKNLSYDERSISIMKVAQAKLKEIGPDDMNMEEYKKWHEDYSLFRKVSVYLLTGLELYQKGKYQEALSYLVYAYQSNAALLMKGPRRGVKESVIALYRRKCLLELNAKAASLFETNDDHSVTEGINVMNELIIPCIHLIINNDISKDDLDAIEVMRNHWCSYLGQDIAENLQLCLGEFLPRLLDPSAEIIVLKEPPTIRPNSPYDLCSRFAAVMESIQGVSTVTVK", "procedure,_shortened": "as §1"}}, "note": "Values without a mark were called inactive."}
{"smiles": "Cc1n[nH]c2c1CN(C(=O)CCl)CC2", "values": [{"measurement": "log2 ratio of Biotin-Ahx-Ub-VS probe labelling", "setting": "USP19", "value": "-1.23 (active)"}, {"measurement": "log2 ratio of Biotin-Ahx-Ub-VS probe labelling", "setting": "USP24", "value": "-1.26 (active)"}, {"measurement": "log2 ratio of Biotin-Ahx-Ub-VS probe labelling", "setting": "USP25", "value": -0.783}, {"measurement": "log2 ratio of Biotin-Ahx-Ub-VS probe labelling", "setting": "USP28", "value": "-1.29 (active)"}]}
